Measured values taken from PubChem BioAssay (NCI).
Compounds without any hit were thinned out: in the full panel of roughly 79,000, 15% have a hit. The source made the active and inactive calls. No stated cut-off is given here; in the data, active means growth inhibition above about 70%; inactive means the rest.

Assays:
[1] = NCI Yeast Anticancer Drug Screen. Data for the rad50 strain (AID 155);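 further: 0% = growth of vehicle-only cultures of the same strain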; details: S. cerevisiae rad50 strain growth inhibition; at 50.0 µM; stronger effect = higher value
Outline: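 Compounds were tested on a yeast strain with an engineered DNA damage repair alteration; the reported value is growth inhibition normalised to vehicle treatment.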

[2] = NCI Yeast Anticancer Drug Screen. Data for the mec2-1 strain (AID 157); details: S. cerevisiae mec2-1 strain, at 50.0 µM, stronger effect = higher value
Outline: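 Vehicle-treated cultures served as reference for growth inhibition of compound-exposed mec2-1 yeast.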

[3] = NCI Yeast Anticancer Drug Screen. Data for the sgs1 mgt1 strain (AID 161);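 further: 0% = growth of cultures given vehicle only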; details: S. cerevisiae sgs1 mgt1 strain, at 50.0 µM, stronger effect = higher value
Outline: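 Genetically altered yeast, compound exposure, growth inhibition relative to vehicle.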

[4] = NCI Yeast Anticancer Drug Screen. Data for the cln2 rad14 strain (AID 165);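 further: 0% = growth equal to vehicle treated cultures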; details: S. cerevisiae cln2 rad14 strain, at 50.0 µM, stronger effect = higher value
Outline: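 Each compound was tested on cln2 rad14 yeast. Inhibition of growth was calculated against vehicle-exposed controls.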

[5] = NCI Yeast Anticancer Drug Screen. Data for the bub3 strain (AID 167); details: S. cerevisiae bub3 mutant strain, at 50.0 µM, stronger effect = higher value
Outline: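 Growth of a checkpoint-deficient yeast mutant is measured after compound exposure. Values represent inhibition relative to vehicle.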

[6] = NCI Yeast Anticancer Drug Screen. Data for the mlh1 rad18 strain (AID 175); details: S. cerevisiae mlh1 rad18 strain growth inhibition; at 50.0 µM; stronger effect = higher value
Outline: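 Vehicle-treated cultures served as the reference for growth inhibition in a yeast strain carrying DNA damage repair alterations exposed to each compound.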

Measured: growth inhibition

c1ccc2c[n+]3cc4ccccc4cc3cc2c1
inactive: [1] 30.9% | [2] 23.4% | [3] 53.7% | [4] 31.3% | [5] 33% | [6] 56.1%

Cc1cc(=O)n(Cc2ccco2)c(=S)[nH]1
inactive: [1] 25.1% | [2] -25.4% | [3] 14.6% | [4] 0.75% | [5] -0.9% | [6] -9%

CCOC(=O)CSc1[nH]c2nc(C)nc(Cl)c2c1C#N
inactive: [1] -20.7% | [2] 8.3% | [3] -5.2% | [4] -6.65% | [5] -3.45% | [6] 16.6%

CCOC(=O)C1Cc2c(n(C3CCCCC3)c(=O)n(C)c2=O)OC1c1ccccc1 (stereo unspecified)
inactive: [1] 14.4% | [2] -5.15% | [3] -7% | [4] 16.1% | [5] 2.55% | [6] -8.05%

CC1COCC(C)N1CC(OCc1ccccc1)c1ccccc1 (stereo unspecified)
inactive: [1] -5.7% | [2] -2.2% | [3] -15.4% | [4] -52.2% | [5] -7.9% | [6] -15.5%

CCN(CC(=O)NC(=O)c1ccccc1)c1ccccc1
inactive: [1] -1.75% | [2] -14% | [3] -4.75% | [4] -34.5% | [5] 5.5% | [6] -12.7%

C/C(=C1/N=C(c2ccccc2)OC1=O)c1ccccc1
inactive: [1] 39.5% | [3] 65.4%
active: [2] 70% | [4] 75.7% | [5] 94.6% | [6] 80.5%

CCOC(=O)CS(=O)(=O)CS(=O)(=O)CC(=O)OCC
inactive: [1] 10% | [2] 8.35% | [3] 7.85% | [4] 5.55% | [5] 9.95% | [6] 7.25%

Cn1cc(/C=C/C(=O)c2ccccc2[N+](=O)[O-])c2ccccc21
inactive: [1] 7.8% | [2] 12.9% | [3] 2.6% | [4] 18.1% | [5] 0.6% | [6] 2.85%

O=c1[nH]c2cc(Cl)ccc2nc1/C=C(\O)c1ccccc1
inactive: [1] 1.35% | [2] -18.9% | [3] -5.9% | [4] 4.55% | [5] -19.1% | [6] 20.1%

CCCCCCCCCCCC(=O)OCc1ccccc1
inactive: [1] -3.9% | [2] 17.8% | [3] 3.1% | [4] 18.2% | [5] -3.5% | [6] 25.8%

O=C(O)CCN1CCSC1=O
inactive: [1] 7.15% | [2] 12.6% | [3] -4.3% | [4] 3.75% | [5] 2.35% | [6] 1.8%

CCCC(=O)Nc1ccc(OCC)cc1
inactive: [1] -9.5% | [2] -4.1% | [3] -11.8% | [4] -49.5% | [5] -18.8% | [6] -16.6%

CC(=O)OCC1OC(n2c(Br)nc3c2c(=O)n(C)c(=O)n3C)C(OC(C)=O)C1OC(C)=O (stereo unspecified)
inactive: [1] -19.9% | [2] -1.3% | [3] -14.3% | [4] -7.95% | [5] -0.95% | [6] 0.25%

Cc1ccc(S(=O)(=O)C23N=NC(C)(C)C2N=NC3(C)C)cc1 (stereo unspecified)
inactive: [1] -10.8% | [2] -19.8% | [3] -6.9% | [4] -58% | [5] -46.6% | [6] 5.4%

NS(=O)(=O)c1ccc(NC(=O)c2cccc3c(=O)c4ccccc4[nH]c23)cc1
inactive: [1] -2.55% | [2] -1.95% | [3] -13.2% | [4] 14.8% | [5] -6% | [6] -14.1%

COc1cccc(C2c3cc4c(cc3OC(NNC(N)=O)C2C)OCO4)c1O (stereo unspecified)
inactive: [1] -12.8% | [2] -8.6% | [3] 2.55% | [4] 9.9% | [5] -2.75% | [6] -7.35%

O=C1OCC/C1=C1/NC2CCCCC2NC1=O (stereo unspecified)
inactive: [1] -6.55% | [2] -16.1% | [3] 1.15% | [4] -24.6% | [5] -6.25% | [6] -14.1%

c1ccc(C2=NC(c3ccccc3)N=C(c3ccccc3)N2)cc1
inactive: [1] -0.75% | [2] 10.3% | [3] 6.1% | [4] -6% | [5] 9.75% | [6] 13.2%

CCOC(=O)C(CCc1ccc([N+](=O)[O-])cc1)(CCc1ccc([N+](=O)[O-])cc1)C(=O)OCC
inactive: [1] -8.7% | [2] -16.1% | [3] -7.3% | [4] -29.1% | [5] -0.3% | [6] 6.15%

O=C(CCCn1ccnc1[N+](=O)[O-])NCCn1cnc([N+](=O)[O-])c1
inactive: [1] 8.9% | [2] 29.6% | [3] 5.2% | [4] 5.75% | [5] -9.4% | [6] 61%

O=C(O)c1cc(N2C(=O)c3ccc4c5ccc6c7c(ccc(c8ccc(c3c48)C2=O)c75)C(=O)N(c2ccc(O)c(C(=O)O)c2)C6=O)ccc1O
inactive: [1] -8.4% | [2] 10% | [3] 3.2% | [4] 34% | [5] 1.65% | [6] 26.3%

CC1(C)CS(=O)(=O)CC(C)(C)C(=O)C1=O
inactive: [1] -25.6% | [2] -19% | [3] -15% | [4] 5.45% | [5] -6% | [6] -3.4%

CN1C(C)(C)CC(CN2c3ccccc3Sc3ccccc32)C1(C)C (stereo unspecified)
inactive: [1] 34.2% | [2] 6.8% | [3] 37.9% | [4] -19.3% | [5] 27.9% | [6] 45.2%

CCCCSCc1nc2nc(Cl)c(Cl)nc2[nH]1
inactive: [1] -18.1% | [2] -37.2% | [3] -23.9% | [4] 1.15% | [5] -44.8% | [6] -9.25%

CC(=O)N(c1ccccc1)c1ccccc1
inactive: [1] 12.8% | [2] 13.2% | [3] 2.6% | [4] 6.05% | [5] -0.2% | [6] 4.1%

Cc1cc(C)cc(O)c1
inactive: [1] -9.4% | [2] -12.8% | [3] -42% | [4] -13.2% | [5] -14.8% | [6] -1.7%

CCN(CC)CCC(CN(C)C)C(C)O (stereo unspecified)
inactive: [1] -4.05% | [2] 4.05% | [3] 13.1% | [4] -17.4% | [5] -1.4% | [6] 8.75%

Cc1ccc(CCC=O)cc1
inactive: [1] 30.6% | [2] -4.1% | [3] 17.4% | [4] -37.9% | [5] -8.5% | [6] 29.4%

N#CCCSC(=S)C(C#N)C(=N)c1ccccc1 (stereo unspecified)
inactive: [1] 13.2% | [2] 2.25% | [3] 14.2% | [4] 1.5% | [5] -18.9% | [6] 10.3%

Cc1cccc(-c2nnc3s/c(=C\c4ccc(N(C)C)cc4)c(=O)n23)c1
inactive: [1] -3.05% | [2] 8.15% | [3] 13.4% | [4] 13.8% | [5] 13.5% | [6] 16.4%

N#CC(C#N)=CNC(N)=S
inactive: [1] -4.7% | [2] -8.75% | [3] -20.7% | [4] 13.7% | [5] -14.8% | [6] 10.1%

Cc1ccc(OS(=O)Nc2cccc(N)c2)cc1 (stereo unspecified)
inactive: [1] -5.35% | [2] -12.1% | [3] -13.9% | [4] -22.1% | [5] -8.4% | [6] -10.3%

C(=N\c1oc(-c2ccccc2)c(-c2ccccc2)c1-c1ccccc1)/c1ccccc1
inactive: [1] 14.4% | [2] -5.15% | [3] -4.85% | [4] 14.3% | [5] 4.2% | [6] 6.2%

O=C(Cl)CN1C(=O)c2ccccc2C1=O
inactive: [1] -12.1% | [2] -24% | [3] -14.5% | [4] -14.3% | [5] -12.3% | [6] -0.25%

Brc1ccc(/C=C/c2ccnnc2)cc1
inactive: [1] 41.5% | [2] 33.8% | [3] 34.6% | [4] 25.5% | [5] 47.7% | [6] 34.4%

CN(C)C(=O)c1ccc[n+](CC(=O)Nc2ccccc2)c1
inactive: [1] 0.7% | [2] -3.85% | [3] 13.1% | [4] -1.25% | [5] 4.05% | [6] -4.4%

CC/C=N/NC(=O)OCC
inactive: [1] -9.8% | [2] -4.85% | [3] -13.9% | [4] 1.1% | [5] -3.3% | [6] -6.85%

[N-]=[N+]=Nc1cc(=O)n(-c2ccccc2)c2ccccc12
inactive: [1] -17.2% | [2] -22.7% | [3] -24.6% | [4] -2.8% | [5] -3.75% | [6] -22.3%

O=S(=O)(O)c1cc2cc(S(=O)(=O)O)c(O)cc2cc1O
inactive: [1] -20.6% | [2] -7.55% | [3] -1.35% | [4] 3.55% | [5] -0.25% | [6] -7.9%

O=c1cc(-c2ccccc2)[nH]c2ncccc12
inactive: [1] -37.5% | [2] -48.6% | [3] -37.1% | [4] -9.4% | [5] -19.8% | [6] -65.8%
